In PubChem BioAssay one finds composite z-score, composite Z-score and z-score data, which are given here for six compounds.

In one assay the target is Albumin (Bos taurus) (UniProt P02769). Put plainly: bovine serum albumin binders on microarray, profiling panel, artefact control for SMM control protein annotation, biochemical, small-molecule microarray, Alexa647 label, 635/667 nm fluorescence (AID 1118).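 Further: score merges 667 nm emission intensity and signal-to-noise per printed compound spot.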 The note with it: BSA-A647 binding, fluorescence 635 nm, higher = more signal.
Assay [1] can be described thus: small-molecule microarray binders of probe aXIP, primary screen, biochemical, NeuroSMM set, 635/667 nm fluorescence (AID 1119).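 Further: probe is the protein aXip251-270 applied at 1 µg/mL to compound-printed slides; binding of probe to printed compounds measured as 667 nm fluorescence plus signal to noise.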 The note with it: higher = more signal, called active from +8 up or from −8 down.
Assay [2] in a line: small-molecule binders of probe aNOTCH3, primary screen, biochemical, small-molecule microarray, 635/667 nm fluorescence (AID 1120).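 Further: probe is a biotin-tagged antibody raised against NOTCH3 rather than NOTCH3 protein; score merges spot fluorescence near 667 nm with spot signal to noise.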 Particulars: higher = more signal.
Assay [3] is described as follows: small-molecule binders of probe aNOTCH2, primary screen, biochemical, small-molecule microarray, 635/667 nm fluorescence (AID 1121).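 Further: score merges feature fluorescence read at 667 nm with its signal to noise.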 Particulars: higher = more signal.
Assay [4] deals with Carbonic anhydrase 2 (Homo sapiens) (UniProt P00918). Put plainly: CAII small-molecule binders, profiling panel, biochemical, small-molecule microarray, Alexa647-labelled CAII (AID 1122). The note with it: CAII-A647 binding fluorescence, higher = more signal.
A short description of assay [5]: COS7 lysate on small-molecule microarray, probe aHis, 635 nm (AID 1123).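 Further: z-score combines 667nm fluorescence intensity with signal-to-noise per printed compound spot.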 The note with it: COS7 cell lysate, fluorescence, higher = more signal.
Assay [6] in a line: compound binding in COS7 lysate, probe aLAP1, primary screen, cell lysate, small-molecule microarray (AID 1124).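 Further: lysate comes from COS7 cells expressing LAP1 and is applied at 0.3 µg/mL; score merges spot fluorescence near 667 nm with signal-to-noise over triplicate slides.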 The note with it: probe aLAP1, fluorescence, higher = more signal.
In another assay the test system is Sam68 (KHDRBS1). Briefly: Sam68 small-molecule binders, primary screen, biochemical, small-molecule microarray, 635 nm fluorescence (AID 1125).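 Further: score merges 667 nm channel intensity with signal to noise over triplicate slides.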 The note with it: small-molecule microarray binding, higher = more signal.
Assay [7] deals with Chordin-like protein 2 (CHRDL2). Briefly: CHRDL2 small-molecule binders, primary screen, biochemical, small-molecule microarray, 635 nm fluorescence (AID 1126).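 Further: printed compound slides probed with Chrdl2 protein at 4 µg/mL for 1 h at 4 C; score merges 667 nm emission intensity with signal to noise over three replicate slides.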 The note with it: small-molecule microarray binding, fluorescence 635 nm; higher = more signal.
Assay [8] concerns the target Concanavalin-A (Canavalia ensiformis) (UniProt P02866). Briefly: ConA small-molecule binders, primary screen, artefact control for SMM control protein annotation, biochemical, small-molecule microarray, Alexa647 label, 635 nm (AID 1127).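 Further: z combines 667 nm emission intensity with signal-to-noise across three replicate slides.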 The note with it: ConA-A647 binding fluorescence, higher = more signal.
Assay [9] is described as follows: anti-His antibody binders, primary screen, artefact control for SMM control protein annotation, biochemical, small-molecule microarray, 635 nm fluorescence (AID 1128).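 Further: score merges feature fluorescence with signal-to-noise for each printed compound spot.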 The note with it: anti-His Alexa647 antibody binding, higher = more signal.
The test system of assay [10] is Human papillomavirus type 1a E7 protein (residues 1-88). Briefly: HPV1a E7 small-molecule binders, primary screen, biochemical, small-molecule microarray, residues 1-88, 635 nm (AID 1129). The note with it: small-molecule microarray binding, fluorescence 635 nm; higher = more signal.
Assay [11] deals with Focal adhesion kinase 1 (Homo sapiens) (UniProt Q05397). Put plainly: small-molecule microarray binders of FAK, primary screen, biochemical, 635/667 nm fluorescence, BSA, DTT (AID 1130).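 Further: composite of spot emission at 667 nm and signal to noise over triplicate slides.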 Particulars: PTK2 binding, 635 nm fluorescence, higher = more signal.
The test system of assay [12] is Fibrinogen (Alexa647-labelled). Put plainly: fibrinogen binders on compound microarrays, profiling panel, artefact control for SMM control-protein annotation, biochemical, small-molecule microarray, 635/667 nm fluorescence (AID 1131).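 Further: z-score merges 667 nm fluorescence with per-spot signal-to-noise over triplicate slides.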 The note with it: fibrinogen-A647 binding fluorescence, higher = more signal.
Assay [13] deals with Follistatin (Homo sapiens) (UniProt P19883). Put plainly: follistatin binders on small-molecule microarrays, primary screen, biochemical, small-molecule microarray, 635/667 nm fluorescence (AID 1132). Particulars: FST binding, 635 nm fluorescence, higher = more signal.
In assay [14] the target is Fibroblast growth factor 2 (Homo sapiens) (UniProt P09038). Briefly: FGF2 binders on small-molecule microarrays, primary screen, biochemical, small-molecule microarray, 635/667 nm fluorescence (AID 1133). Particulars: small-molecule microarray binding, FGF2, fluorescence 635/667; higher = more signal.
A short description of assay [15]: mitochondrial membrane potential change in A549 cells, profiling panel, cell-based, JC-1 fluorescence, basal, 24 h, 100 nL (AID 1138).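 Further: A549 lung adenocarcinoma cells under basal conditions with no added stimulus; test concentration not given here.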 Particulars: higher = more signal.
Another assay has as its system Lefty1. Put plainly: Lefty1 binders on small-molecule microarrays, primary screen, biochemical, small-molecule microarray, 635/667 nm fluorescence (AID 1139). The note with it: small-molecule microarray binding, fluorescence 635/667; higher = more signal.
Assay [16] deals with wheat germ agglutinin (Triticum aestivum), Alexa647-labelled. Put plainly: wheat germ agglutinin binders on compound microarrays, profiling panel, artefact control for SMM control-protein annotation, biochemical, small-molecule microarray, 635/667 nm fluorescence (AID 1140).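 Further: score merges 667 nm feature emission with signal to noise over triplicate slides.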 Particulars: WGA-A647 binding, 635 nm fluorescence, higher = more signal.
In assay [17] the target is Luciferin 4-monooxygenase (Photinus pyralis) (UniProt P08659). Put plainly: firefly luciferase enzyme inhibitors, primary screen, biochemical, luminescence, purified enzyme, 2006 set (AID 1141).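 Further: cell-free assay with purified firefly luciferase at 100 ng per well in PBS; test concentration not given here.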 Particulars: SteadyGlo luminescence, 30 min, higher = more signal, called active from +8 up or from −8 down.

Calls of active or inactive are those of the source.

Albumin (Bos taurus), sequence (P02769 whole entry, looked up): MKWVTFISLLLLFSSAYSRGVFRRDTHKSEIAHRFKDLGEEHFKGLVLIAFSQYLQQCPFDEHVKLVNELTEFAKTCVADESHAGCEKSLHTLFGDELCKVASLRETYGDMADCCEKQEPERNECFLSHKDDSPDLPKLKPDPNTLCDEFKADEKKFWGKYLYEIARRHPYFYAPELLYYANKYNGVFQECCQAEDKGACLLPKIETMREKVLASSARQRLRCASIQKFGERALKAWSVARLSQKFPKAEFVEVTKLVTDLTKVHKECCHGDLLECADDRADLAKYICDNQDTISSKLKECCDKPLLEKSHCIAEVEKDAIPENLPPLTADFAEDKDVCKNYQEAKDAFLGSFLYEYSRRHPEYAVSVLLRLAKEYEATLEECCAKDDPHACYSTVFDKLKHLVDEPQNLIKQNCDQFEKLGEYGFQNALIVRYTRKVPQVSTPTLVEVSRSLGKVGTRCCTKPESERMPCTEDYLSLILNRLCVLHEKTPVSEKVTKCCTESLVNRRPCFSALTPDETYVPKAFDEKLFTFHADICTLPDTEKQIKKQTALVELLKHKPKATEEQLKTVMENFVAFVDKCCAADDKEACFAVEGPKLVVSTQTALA
Fibroblast growth factor 2 (Homo sapiens), sequence (P09038 whole entry, looked up): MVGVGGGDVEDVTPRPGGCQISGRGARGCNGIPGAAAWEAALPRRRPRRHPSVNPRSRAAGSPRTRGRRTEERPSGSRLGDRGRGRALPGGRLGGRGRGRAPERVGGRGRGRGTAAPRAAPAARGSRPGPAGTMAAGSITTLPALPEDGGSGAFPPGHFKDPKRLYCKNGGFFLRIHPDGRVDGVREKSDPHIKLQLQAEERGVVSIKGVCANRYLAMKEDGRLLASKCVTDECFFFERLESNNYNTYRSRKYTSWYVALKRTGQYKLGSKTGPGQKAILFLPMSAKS
Follistatin (Homo sapiens), sequence (P19883 whole entry, looked up): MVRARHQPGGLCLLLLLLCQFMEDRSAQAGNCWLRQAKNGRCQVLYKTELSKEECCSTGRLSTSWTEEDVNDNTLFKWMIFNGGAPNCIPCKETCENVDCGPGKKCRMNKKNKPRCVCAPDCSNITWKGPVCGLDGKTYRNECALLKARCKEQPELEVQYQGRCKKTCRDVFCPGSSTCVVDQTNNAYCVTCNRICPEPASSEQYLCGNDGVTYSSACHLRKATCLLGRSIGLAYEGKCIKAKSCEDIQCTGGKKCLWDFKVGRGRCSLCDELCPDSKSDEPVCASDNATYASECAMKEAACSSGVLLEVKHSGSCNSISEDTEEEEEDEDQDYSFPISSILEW
Concanavalin-A (Canavalia ensiformis), sequence (P02866 whole entry, looked up): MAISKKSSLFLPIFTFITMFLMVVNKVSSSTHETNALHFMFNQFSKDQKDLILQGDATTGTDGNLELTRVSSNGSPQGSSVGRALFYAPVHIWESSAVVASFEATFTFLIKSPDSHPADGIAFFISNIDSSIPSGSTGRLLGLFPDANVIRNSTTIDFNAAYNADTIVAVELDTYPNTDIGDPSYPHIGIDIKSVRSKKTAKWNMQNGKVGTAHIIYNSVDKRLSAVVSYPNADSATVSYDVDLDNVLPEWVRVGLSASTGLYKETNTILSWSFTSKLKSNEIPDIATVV
Focal adhesion kinase 1 (Homo sapiens), sequence (Q05397 whole entry, looked up): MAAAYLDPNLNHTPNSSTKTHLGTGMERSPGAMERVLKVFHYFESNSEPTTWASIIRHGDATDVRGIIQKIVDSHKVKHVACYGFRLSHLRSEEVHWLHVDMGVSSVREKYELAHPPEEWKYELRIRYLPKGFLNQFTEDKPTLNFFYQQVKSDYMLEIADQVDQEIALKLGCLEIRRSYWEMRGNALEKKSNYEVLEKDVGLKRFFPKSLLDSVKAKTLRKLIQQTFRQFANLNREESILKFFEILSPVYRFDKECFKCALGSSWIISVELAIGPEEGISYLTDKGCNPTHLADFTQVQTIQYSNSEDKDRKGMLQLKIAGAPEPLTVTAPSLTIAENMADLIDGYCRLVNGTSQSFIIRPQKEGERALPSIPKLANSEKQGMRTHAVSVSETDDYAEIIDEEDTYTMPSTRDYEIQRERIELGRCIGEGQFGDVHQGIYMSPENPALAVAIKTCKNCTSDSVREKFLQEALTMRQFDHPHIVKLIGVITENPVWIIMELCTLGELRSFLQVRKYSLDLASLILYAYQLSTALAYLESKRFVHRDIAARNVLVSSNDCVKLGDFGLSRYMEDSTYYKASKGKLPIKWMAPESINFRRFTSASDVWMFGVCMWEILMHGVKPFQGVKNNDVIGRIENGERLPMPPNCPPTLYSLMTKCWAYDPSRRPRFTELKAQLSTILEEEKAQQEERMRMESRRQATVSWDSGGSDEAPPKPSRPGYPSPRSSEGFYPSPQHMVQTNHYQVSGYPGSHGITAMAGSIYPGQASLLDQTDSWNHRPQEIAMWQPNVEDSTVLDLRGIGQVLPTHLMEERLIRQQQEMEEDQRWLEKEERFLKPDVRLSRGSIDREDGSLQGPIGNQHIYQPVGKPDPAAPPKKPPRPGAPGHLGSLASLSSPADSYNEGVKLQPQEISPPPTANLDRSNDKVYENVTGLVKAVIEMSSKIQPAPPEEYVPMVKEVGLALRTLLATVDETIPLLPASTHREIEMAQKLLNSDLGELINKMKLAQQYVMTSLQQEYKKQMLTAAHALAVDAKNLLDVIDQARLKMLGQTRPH
Luciferin 4-monooxygenase (Photinus pyralis), sequence (P08659 whole entry, looked up): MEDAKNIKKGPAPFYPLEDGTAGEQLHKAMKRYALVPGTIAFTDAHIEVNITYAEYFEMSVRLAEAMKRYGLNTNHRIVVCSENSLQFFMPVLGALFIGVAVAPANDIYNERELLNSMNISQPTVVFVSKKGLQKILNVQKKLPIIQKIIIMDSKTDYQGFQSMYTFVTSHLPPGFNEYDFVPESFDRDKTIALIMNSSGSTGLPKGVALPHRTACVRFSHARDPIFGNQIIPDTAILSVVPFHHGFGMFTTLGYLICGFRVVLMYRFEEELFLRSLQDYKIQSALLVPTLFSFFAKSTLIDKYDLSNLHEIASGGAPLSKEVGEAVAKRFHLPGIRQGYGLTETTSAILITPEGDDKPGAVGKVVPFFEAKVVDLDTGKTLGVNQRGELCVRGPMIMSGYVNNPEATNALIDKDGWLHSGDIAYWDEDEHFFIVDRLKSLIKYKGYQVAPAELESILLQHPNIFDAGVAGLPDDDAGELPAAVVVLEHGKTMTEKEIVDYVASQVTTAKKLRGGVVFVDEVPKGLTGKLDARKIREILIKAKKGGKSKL

Take `C=CCNC(=O)[C@@H]1[C@H]2C(=O)O[C@H](c3ccccc3)[C@H](c3ccccc3)N2[C@H](c2ccccc2OCCO)[C@@]12C(=O)N(C(=O)OCCOC)c1ccc(C#CC3(O)CCCCCC3)cc12`: the composite z-score with Albumin (Bos taurus) was 0.351; in assay [2], 0.11; in assay [3], -0.0708; in assay [4], 0.354; in assay [5], 2.15; in [6] it was 0.618. For the same compound, the composite z-score in the assay with Sam68 (KHDRBS1) was 1.29; in [7], 0.755; in assay [8] it was 1.07; in assay [9] it was 0.713; in assay [10], 1.22; in assay [11], 0.894. The composite z-score in [12] was 0.905; in assay [13], 1.34; in [14] it was 0.924; in the assay with Lefty1, 0.988; in assay [16], 0.323. For the same compound, the composite Z-score in [1] was 0.0141 (inactive). Further, the z-score was -1.2 in assay [15] and 0.558 (inactive) in assay [17].

For the compound `CN(C)c1ccc(C(O)C2C=CC3C(=O)NC(=O)C3N2Nc2ccccn2)cc1` (stereo not given), the composite z-score in the assay with Albumin (Bos taurus) was 0.396; in [2], -0.0419; in [3] it was 0.046; in assay [4], 0.788; in assay [5], 0.718; in assay [6], 0.282. Further, the composite z-score in the assay on Sam68 (KHDRBS1) was 0.711; in assay [7] it was 0.987; in assay [8], 0.372; in [9], 0.909; in [10], 0.683; in [11] it was 0.304. Further, the composite z-score in assay [12] amounted to 0.309; in assay [13] it was 1.32; in assay [14] it was 0.417; with Lefty1 it was 0.783; in [16], 0.423. Also, in assay [1], the composite Z-score is 0.378 (inactive). Besides, the z-score in [15] is 0.229; in assay [17] it was -0.866 (inactive).

Consider `CCCCCCCCCC(O)C1C=CC2C(=O)N(c3ccccc3)C(=O)C2N1Nc1cc(OC)c(OC)c(OC)c1` (stereo not given), for which the composite z-score was 0.168 in the assay with Albumin (Bos taurus); -0.0751 in [2]; -0.14 in assay [3]; 0.528 in [4]; 2.25 in assay [5]; -0.354 in [6]. For the same compound, the composite z-score with Sam68 (KHDRBS1) is 0.683; in [7], -0.919; in assay [8], 0.932; in assay [9], 0.374; in assay [10], 0.675; in assay [11] it was 0.636. For the same compound, the composite z-score is 0.585 in assay [12]; 0.0214 in assay [13]; -1.09 in assay [14]; -0.312 in the assay on Lefty1; 0.172 in assay [16]. In addition, in assay [1], the composite Z-score was 0.182 (inactive). For the same compound, the z-score was -0.512 in [15] and -1.96 (inactive) in assay [17].

`CCCC[C@@H]1C[C@H]1[C@@H](NC(=O)c1cccs1)c1ccccc1C(F)(F)F`: the composite z-score is 0.485 with Albumin (Bos taurus); 0.265 in assay [2]; 0.0117 in [3]; 0.431 in assay [4]; 2.62 in [5]; 0.588 in [6]. For the same compound, the composite z-score with Sam68 (KHDRBS1) is 1.27; in [7], -0.319; in assay [8], 1.08; in assay [9] it was 1.01; in assay [10] it was 1.2; in [11] it was -0.157. The composite z-score in [12] was 0.982; in assay [13], -0.152; in assay [14] it was 0.28; in the assay with Lefty1, -0.716; in assay [16] it was 0.839. For the same compound, the composite Z-score in assay [1] is -0.147 (inactive). Moreover, the figures for the z-score in assay [15] and in assay [17] were 0.245 and 1.75 (inactive), respectively.

With `Cc1ccc(NN2C(C(O)c3c(F)cccc3Cl)C=CC3C(=O)N(C4CCCCC4)C(=O)C32)cc1` (stereo not given), the composite z-score in the assay with Albumin (Bos taurus) was 0.979; in assay [2], 0.102; in assay [3] it was 0.174; in assay [4], 0.489; in assay [5], 2.38; in assay [6] it was -0.0134. For the same compound, the composite z-score with Sam68 (KHDRBS1) is 1.25; in [7] it was -0.804; in assay [8], 1.19; in assay [9] it was 1.5; in assay [10] it was 1.2; in [11] it was 0.601. Also, the composite z-score is 1.04 in [12]; 0.842 in [13]; -0.413 in assay [14]; -0.209 with Lefty1; 1.26 in [16]. For the same compound, the composite Z-score in assay [1] was 0.788 (inactive). For the same compound, the z-score is 1.19 in [15] and 0.289 (inactive) in [17].

`COC(=O)C(CC#Cc1ccc2c(c1)[C@]1(C(=O)N2)[C@H](c2ccc(O)cc2)N2[C@H](c3ccccc3)[C@H](c3ccccc3)OC(=O)[C@H]2[C@@H]1C(=O)NC[C@H](O)c1ccccc1)C(=O)OC`: the composite z-score with Albumin (Bos taurus) was 0.0841; in assay [2] it was 0.0948; in assay [3], -0.0956; in assay [4] it was 0.553; in assay [5], 1.22; in assay [6], 1.2. Also, the composite z-score with Sam68 (KHDRBS1) is 1.24; in assay [7] it was 0.294; in [8], 0.517; in assay [9], 0.509; in assay [10], 0.779; in [11], 0.408. The composite z-score in assay [12] worked out at 0.733; in [13], 1.21; in assay [14] it was 0.551; in the assay on Lefty1 it was 0.685; in assay [16], 0.9. The composite Z-score in assay [1] was 0.564 (inactive). Also, the z-score in assay [15] was -0.97; in assay [17], 0.314 (inactive).
